Test results: PubChem BioAssay (NCATS)
Values without a mark were called inactive. Activity calls are given as the source filed them. Calls come from the whole dose curve; as a rule, active = well fitted curve in the direction sought with a large enough effect; inactive = no such curve, though single readings can be large or run the other way.

target: Alpha-galactosidase A (Homo sapiens) (UniProt P06280); test: Counterscreen for Glucocerebrosidase Inhibitors: qHTS Assay for Human alpha-Galactosidase at pH 4.5 (AID 992); conditions: purified enzyme, fluorogenic substrate; series mostly up to 76.9 µM; activity change, negative = inhibition: at the top concentration; note: 0% is about no effect
Sequence (P06280 whole entry, looked up): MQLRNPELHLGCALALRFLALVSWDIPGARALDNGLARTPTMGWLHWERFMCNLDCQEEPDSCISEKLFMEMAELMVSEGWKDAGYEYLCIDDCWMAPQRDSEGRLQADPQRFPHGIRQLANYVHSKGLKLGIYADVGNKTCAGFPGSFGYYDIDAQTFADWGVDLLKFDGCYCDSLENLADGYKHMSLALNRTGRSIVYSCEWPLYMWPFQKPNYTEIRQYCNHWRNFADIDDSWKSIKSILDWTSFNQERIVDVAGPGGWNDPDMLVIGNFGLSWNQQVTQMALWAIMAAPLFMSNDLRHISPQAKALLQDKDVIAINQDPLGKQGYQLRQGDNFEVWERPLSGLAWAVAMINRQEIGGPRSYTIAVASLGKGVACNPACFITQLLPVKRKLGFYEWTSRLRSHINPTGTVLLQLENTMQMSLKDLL
Outline: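 Citrate buffer pH 4.5, Tween-20 0.005%. Enzyme 2 nM, substrate 80 uM, 20 min RT. Stop pH 10. Fluorescence Ex 365/Em 440. AC50 by Hill fit.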

SMILES | activity change, negative = inhibition | outcome
O=C(O)/C=C/c1ccc(O)c(O)c1 | 0.144% | –
COc1ccc(NC(=O)c2ccc(-c3ccc(-c4noc(C)n4)cc3C)cc2)cc1N1CCN(C)CC1 | 3.51% | –
N#C/C(=C\c1ccc(O)c(O)c1)C(=O)NCCc1ccccc1 | -0.207% | –
CCCCCCCCCCCCCCSCC(=O)O | -2.82% | –
C/C(=C\c1ccc(C(=O)O)cc1)c1ccc2c(c1)C(C)(C)CCC2(C)C | 6.54% | –
N=C(N)c1ccc(OCCCCCOc2ccc(C(=N)N)cc2)cc1 (tested in a mixture with another compound) | -1.68% | –
COc1cc(/C=C(\C#N)C(=O)c2ccc(O)c(O)c2)cc(I)c1O | -3.27% | –
COc1ccc2c(c1)c(CC(=O)O)c(C)n2C(=O)c1ccccc1 | -2.45% | –
CCCn1c(=O)c2c(ncn2C)n(CCC)c1=O | -2.25% | –
COc1ccccc1N1CCN(CCN(C(=O)c2ccc(F)cc2)c2ccccn2)CC1 | -1.6% | –
CCC(=O)N1CCN(C(=O)c2ccccc2)CC1 | -1.29% | –
O=C(O)/C(=C/c1c(C(=O)O)[nH]c2cc(Cl)cc(Cl)c12)c1ccccc1 | -2.89% | –
O=c1ccc2c(OCCCCc3ccccc3)c3ccoc3cc2o1 | -4.33% | –
Cn1ccnc1 | -1.18% | –
CNc1cc(NS(=O)(=O)c2ccc(N)cc2)nc(NC)n1 | 2.79% | –
O=c1oc(Cl)c(Cl)c2ccccc12 | -1.69% | –
NC(=Nc1ccccc1)NC(=O)c1nc(Cl)c(N)nc1N | -2.55% | –
CCCn1c(=O)c2[nH]c(-c3ccc(S(=O)(=O)O)cc3)nc2n(CCC)c1=O | 17.9% | –
COc1cc(CNC(=O)CCCCCCC(C)C)ccc1O | -1.04% | –
COc1ccc(C(=O)NCc2cccnc2)cc1C(=O)NCc1cccnc1 | 0.171% | –

SMILES | activity change, negative = inhibition | outcome
O=C1NC(=O)c2cc(Nc3ccccc3)c(Nc3ccccc3)cc21 | 1.25% | –
CNC(=O)c1cc2c(cn1)[nH]c1ccccc12 | -0.306% | –
c1ccc2c(c1)CC(N1CCN(c3cccc4c3OCCO4)CC1)C2 | -4.06% | –
C#CCn1c(=O)c2c(ncn2C)n(C)c1=O | -1.62% | –
Cc1nc(N=Nc2ccc(C(=O)O)cc2)c(COP(=O)(O)O)c(C=O)c1O | -0.52% | –
COc1ccccc1N1CCN(CCCCNC(=O)c2ccc3ccccc3c2)CC1 | -5.76% | –
COCc1nc2c([nH]1)c(=O)n(C)c(=O)n2CC(C)C | -0.862% | –
CC(C)NC[C@H](O)COc1ccc(CC(N)=O)cc1 | – | inactive
Nc1ccc(-c2ccc3ccccc3n2)cc1 | -0.947% | –
Fc1ccc(CN(C2=NCCN2)c2c(Cl)cccc2Cl)cc1 | 0.971% | –
N#CC(C#N)=C(N)/C(C#N)=C/c1ccc(O)cc1 | -4.28% | –
[Li+] | -1.31% | –
COc1ccccc1N1CCN(CCCCN2C(=O)c3ccccc3C2=O)CC1 | 1.89% | –
COc1ccc(CCN(C)CCc2ccc(OC)c(OC)c2)cc1OC | -4.11% | –
Nc1nc2[nH]c(=O)cnc2c(=O)[nH]1 | -0.846% | –
CC(=O)NCCc1c[nH]c2ccc(O)cc12 | 2.49% | –
CC[C@H](NC(=O)c1c(C)c(-c2ccccc2)nc2ccccc12)c1ccccc1 | -9.15% | –
CN[C@H](CC(=O)O)C(=O)O | -0.739% | –
CC[C@@H]1Cc2cc(O)ccc2C2=C1c1ccc(O)cc1C[C@H]2CC | 80.4% | –
C[N+](C)(C)CC=O | -1.41% | –
